The whole screen tested about 5,500 compounds, of which about 2,000 (36%) were called active. Not shown: some 18% with an inconclusive outcome. Cut-off read from the data, not from the text of the source: active = normalized growth mostly below about 0.91 (no sharp cut-off); inconclusive = no clear call, values can overlap the other calls; inactive = mostly above about 0.92. Some of the results follow.
Assay: chemical genetic growth profiling, strain panel (AID 1159580);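 note: tested at 20 µM; growth read once vehicle control cultures reached saturation at 30 °C; 1 = growth at the plate median or of vehicle wells; lower values mean less growth of the strain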
Conditions: growth OD

Measured: normalized growth

CC[C@H]1OC(=O)[C@H](C)[C@@H](O[C@H]2C[C@@](C)(OC)[C@@H](O)[C@H](C)O2)[C@H](C)[C@@H](O[C@@H]2O[C@H](C)C[C@H](N(C)C)[C@H]2O)[C@](C)(O)C[C@@H](C)[C@@H]2N[C@@H](COCCOC)O[C@H]([C@H]2C)[C@]1(C)O
inactive: S. cerevisiae deletion strains, locus YJR075W, strain HOC1, stronger effect = lower value 1.05 | S. cerevisiae deletion strains, locus YKL009W, strain mrt4, stronger effect = lower value 1.03 | S. cerevisiae deletion strains, locus YKL068W, stronger effect = lower value 1 | S. cerevisiae deletion strains, locus YKL085W, strain MDH1 (second series), stronger effect = lower value 0.976 | S. cerevisiae deletion strains, locus YKL085W, strain MDH1, stronger effect = lower value 0.976 | S. cerevisiae deletion strains, locus YKL160W, strain elf1, stronger effect = lower value 1 | S. cerevisiae deletion strains, locus YKR001C, strain vps1, stronger effect = lower value 1.01 | S. cerevisiae deletion strains, locus YKR026C, strain gcn3, stronger effect = lower value 0.987 | S. cerevisiae deletion strains, locus YKR091W, strain srl3, stronger effect = lower value 0.997 | S. cerevisiae deletion strains, locus YLL001W, strain dnm1, stronger effect = lower value 0.991 | S. cerevisiae deletion strains, locus YLL026W, stronger effect = lower value 0.984 | S. cerevisiae deletion strains, locus YLL041C, strain sdh2, stronger effect = lower value 0.986 | S. cerevisiae deletion strains, locus YLR027C, strain aat2, stronger effect = lower value 0.991 | S. cerevisiae deletion strains, locus YLR039C, strain RIC1, stronger effect = lower value 0.982 | S. cerevisiae deletion strains, locus YLR058C, strain SHM2, stronger effect = lower value 1.02 | S. cerevisiae deletion strains, locus YLR102C, strain apc9, stronger effect = lower value 1.01 | S. cerevisiae deletion strains, locus YLR113W, strain HOG1, stronger effect = lower value 1.04 | S. cerevisiae deletion strains, locus YLR221C, strain rsa3, stronger effect = lower value 0.993 | S. cerevisiae deletion strains, locus YLR258W, strain gsy2, stronger effect = lower value 1 | S. cerevisiae deletion strains, locus YLR262C, strain YPT6 (second series), stronger effect = lower value 0.985 | S. cerevisiae deletion strains, locus YLR262C, strain YPT6, stronger effect = lower value 1.01 | S. cerevisiae deletion strains, locus YLR268W, strain sec22, stronger effect = lower value 0.999 | S. cerevisiae deletion strains, locus YLR320W, strain mms22, stronger effect = lower value 0.991 | S. cerevisiae deletion strains, locus YLR330W, strain CHS5, stronger effect = lower value 1.01 | S. cerevisiae deletion strains, locus YLR342W, strain FKS1 (second series), stronger effect = lower value 1.02 | S. cerevisiae deletion strains, locus YLR342W, strain FKS1, stronger effect = lower value 0.992 | S. cerevisiae deletion strains, locus YLR357W, strain rsc2, stronger effect = lower value 0.958 | S. cerevisiae deletion strains, locus YLR370C, strain arc18, stronger effect = lower value 0.989 | S. cerevisiae deletion strains, locus YLR371W, strain rom2, stronger effect = lower value 1 | S. cerevisiae deletion strains, locus YLR384C, strain iki3, stronger effect = lower value 0.993 | S. cerevisiae deletion strains, locus YLR418C, strain cdc73, stronger effect = lower value 0.996 | S. cerevisiae deletion strains, locus YML016C, strain PPZ1, stronger effect = lower value 1.01 | S. cerevisiae deletion strains, locus YML032C, strain rad52, stronger effect = lower value 0.999 | S. cerevisiae deletion strains, locus YML120C, strain ndi1, stronger effect = lower value 0.997 | S. cerevisiae deletion strains, locus YML124C, strain tub3, stronger effect = lower value 1 | S. cerevisiae deletion strains, locus YMR058W, strain fet3, stronger effect = lower value 0.997 | S. cerevisiae deletion strains, locus YMR078C, strain ctf18, stronger effect = lower value 1.01 | S. cerevisiae deletion strains, locus YMR125W, strain sto1, stronger effect = lower value 0.992 | S. cerevisiae deletion strains, locus YMR129W, stronger effect = lower value 1 | S. cerevisiae deletion strains, locus YMR205C, strain PFK2, stronger effect = lower value 0.969 | S. cerevisiae deletion strains, locus YMR223W, strain ubp8, stronger effect = lower value 1.02 | S. cerevisiae deletion strains, locus YMR231W, strain pep5, stronger effect = lower value 0.993 | S. cerevisiae deletion strains, locus YMR263W, strain SAP30, stronger effect = lower value 1.03 | S. cerevisiae deletion strains, locus YMR307W, strain GAS1, stronger effect = lower value 0.919 | S. cerevisiae deletion strains, locus YNL067W, strain RPL9B, stronger effect = lower value 1.04 | S. cerevisiae deletion strains, locus YNL071W, strain lat1, stronger effect = lower value 0.999 | S. cerevisiae deletion strains, locus YNL128W, strain TEP1, stronger effect = lower value 1.02 | S. cerevisiae deletion strains, locus YNL183C, strain NPR1, stronger effect = lower value 0.96 | S. cerevisiae deletion strains, locus YNL209W, strain ssb2, stronger effect = lower value 0.988 | S. cerevisiae deletion strains, locus YNL233W, strain BNI4, stronger effect = lower value 1.03 | S. cerevisiae deletion strains, locus YNL248C, strain rpa49, stronger effect = lower value 0.975 | S. cerevisiae deletion strains, locus YNL250W, strain rad50, stronger effect = lower value 1.01 | S. cerevisiae deletion strains, locus YNL271C, strain bni1, stronger effect = lower value 1.01 | S. cerevisiae deletion strains, locus YNL298W, strain CLA4, stronger effect = lower value 1 | S. cerevisiae deletion strains, locus YNL307C, strain MCK1, stronger effect = lower value 1 | S. cerevisiae deletion strains, locus YNL322C, strain KRE1 (second series), stronger effect = lower value 0.995 | S. cerevisiae deletion strains, locus YNR049C, strain mso1, stronger effect = lower value 0.989 | S. cerevisiae deletion strains, locus YNR052C, strain pop2, stronger effect = lower value 1.01 | S. cerevisiae deletion strains, locus YOL006C, strain TOP1, stronger effect = lower value 1.09 | S. cerevisiae deletion strains, locus YOL012C, strain htz1 1.56 | S. cerevisiae deletion strains, locus YOL147C, strain pex11, stronger effect = lower value 1 | S. cerevisiae deletion strains, locus YOR001W, strain rrp6, stronger effect = lower value 0.986 | S. cerevisiae deletion strains, locus YOR061W, strain CKA2, stronger effect = lower value 1.02 | S. cerevisiae deletion strains, locus YOR069W, strain VPS5, stronger effect = lower value 1.01 | S. cerevisiae deletion strains, locus YOR070C, strain gyp1, stronger effect = lower value 0.999 | S. cerevisiae deletion strains, locus YOR080W, strain dia2, stronger effect = lower value 0.995 | S. cerevisiae deletion strains, locus YOR083W, strain WHI5, stronger effect = lower value 0.996 | S. cerevisiae deletion strains, locus YOR106W, strain vam3, stronger effect = lower value 0.999 | S. cerevisiae deletion strains, locus YOR136W, strain idh2, stronger effect = lower value 1 | S. cerevisiae deletion strains, locus YOR144C, strain elg1, stronger effect = lower value 1.01 | S. cerevisiae deletion strains, locus YOR184W, strain ser1, stronger effect = lower value 1 | S. cerevisiae deletion strains, locus YOR231W, strain MKK1, stronger effect = lower value 1.02 | S. cerevisiae deletion strains, locus YOR265W, strain rbl2, stronger effect = lower value 0.996 | S. cerevisiae deletion strains, locus YOR270C, strain vph1, stronger effect = lower value 0.978 | S. cerevisiae deletion strains, locus YOR290C, strain snf2, stronger effect = lower value 0.981 | S. cerevisiae deletion strains, locus YOR316C, strain cot1, stronger effect = lower value 1.01 | S. cerevisiae deletion strains, locus YPL051W, strain arl3, stronger effect = lower value 1.01 | S. cerevisiae deletion strains, locus YPL078C, strain atp4, stronger effect = lower value 0.995 | S. cerevisiae deletion strains, locus YPL106C, strain sse1, stronger effect = lower value 0.978 | S. cerevisiae deletion strains, locus YPL240C, strain hsp82, stronger effect = lower value 0.989 | S. cerevisiae deletion strains, locus YPL256C, strain CLN2, stronger effect = lower value 1.01 | S. cerevisiae deletion strains, locus YPR119W, strain clb2, stronger effect = lower value 1.01 | S. cerevisiae deletion strains, locus YPR141C, strain kar3, stronger effect = lower value 1.01 | S. cerevisiae deletion strains, locus YPR163C, strain tif3, stronger effect = lower value 1.02 | S. cerevisiae deletion strains, locus YPR167C, strain met16, stronger effect = lower value 0.996 | S. cerevisiae deletion strains, strain wtn01, stronger effect = lower value 1 | S. cerevisiae strains, strain wild type, stronger effect = lower value 1.02
